Holding throughout (experiment): NCI-60 one-dose screen, 48 h (100 = growth as untreated, 0 = no growth, -100 = all killed)
What all share (conditions): 10 µM unless noted

Experiment [1] has as its system NCI-H23 lung.
Experiment [2] relates to NCI-H226 lung.
The subject of experiment [3] is NCI-H322M lung.
The subject of experiment [4] is HOP-62 NSCLC.
Experiment [5] deals with NCI-H460 lung.
For experiment [6], the system named is HOP-92 NSCLC.
For experiment [7], the system named is NCI-H522 lung.
For experiment [8], the system named is A549/ATCC NSCLC.
Experiment [9] has as its system 786-0 renal.
Experiment [10] relates to COLO 205 colon.

About 83,000 compounds went through this panel and 20% of them were active in at least one assay; those are over-represented in the sample as a whole.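 Single-concentration screen, 48 h exposure, 96-well plates. Endpoint: percent growth. Below 10 = active.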 A number with no mark means an inactive call. The source made the active and inactive calls.

Take `COc1cccc(-c2nn(C(C)(C)C)cc2-c2ccnc(NCCCNS(=O)(=O)c3cccc4ccccc34)c2)c1`: the growth in experiment [1] was 109%; in experiment [2] it was 109%; in experiment [3], 111%; in experiment [4] it was 103%; in [5] it was 104%; in experiment [6] it was 104%. The growth was 95.6% in experiment [7], 104% in experiment [8], 103% in experiment [9] and 115% in experiment [10].
For `Cc1cc(N2CCOCC2)nc(NCc2cc(Nc3ccnc4cc(Cl)ccc34)ccc2F)n1`, the growth in experiment [1] is -32.9% (active); in experiment [2] it was 16.1%; in experiment [3], -27.6% (active); in experiment [4] it was -63% (active); in experiment [5] it was -65.7% (active); in experiment [6], -30.8% (active). For the same compound, the growth in [7] was -61% (active); in experiment [8] it was -49.4% (active); in [9], -93.7% (active); in experiment [10], -70.9% (active).
As for `COc1ccc(-c2nc3cc(C(=O)Nc4cc(OC)c(OC)c(OC)c4)ccc3n2C2CCCCC2)cc1`, the growth in experiment [1] is 93.6%; in [2] it was 86.9%; in [3], 97.9%; in experiment [4], 105%; in [5], 99.7%; in experiment [6], 72.7%. Also, the growth in experiment [7] was 77.2%; in [8] it was 98.6%; in experiment [9], 107%; in experiment [10] it was 110%.
As to `CC(C)(C)c1cc(C(C)(C)C)cc(S(=O)(=O)Nc2cc3ccccc3cc2C(=O)NCCN)c1`, the growth in experiment [1] is 85.7%; in experiment [2], 73.8%; in [3], 64.2%; in [4], 83.1%; in [5], -20.3% (active); in [6] it was 50%. Besides, the growth in experiment [7] was 48%; in experiment [8] it was 38.6%; in experiment [9], 86.3%; in experiment [10], -85.6% (active).
Regarding `CC1=C[C@H]2c3c(c(O)c(O)c4oc5cc(O)ccc5c(=O)c34)[C@H](c3cc(O)c(O)c4oc5cc(O)ccc5c(=O)c34)[C@H]2C(C)(C)C1`, the growth in [1] is 15.8%; in experiment [2], 26.3%; in experiment [3] it was 63.6%; in experiment [4] it was 39.8%; in experiment [5], 0.208% (active); in [6], -9.21% (active). For the same compound, the growth was 13.7% in experiment [7], 13.1% in experiment [8], 47.9% in experiment [9] and 46.6% in experiment [10].
Regarding `O=C1c2cc3c(cc2-c2c1c1ccc(F)cc1c(=O)n2C[C@H](O)[C@@H](O)[C@H](O)CO)OCO3`, the growth in experiment [1] was -31.9% (active); in [2], -17.4% (active); in [3] it was 13%; in [4], -7.29% (active); in experiment [5], 3.2% (active); in experiment [6], 6.56% (active). In addition, the growth in [7] was -22.1% (active); in experiment [8], -33.7% (active); in [9], 4.19% (active); in experiment [10] it was -31.1% (active).
In the case of `COc1ccc(-c2nc3ccc(-c4nc5ccc(N6CCN(c7ccccc7)CC6)cc5[nH]4)cc3[nH]2)cc1OC`, the growth in [1] was -21.4% (active); in experiment [2], 69.9%; in [3], -2.95% (active); in experiment [4], 27%; in experiment [5], -6.7% (active); in experiment [6], 13.6%. The growth in experiment [7] was -33% (active); in [8], -56.2% (active); in experiment [9], -79.8% (active); in [10] it was -70.9% (active).
Take `COc1ccc(O)c(N=Nc2nccs2)c1`: the growth is 87.9% in [1]; 92.2% in [2]; 91.4% in experiment [3]; 94.2% in [4]; 101% in experiment [5]; 49.4% in experiment [6]. Further, the growth in [7] was 88.2%; in experiment [8], 91.1%; in experiment [9], 70.6%; in experiment [10] it was 94.8%.
`O=C(CN1C(=O)/C(=C/c2ccc(Cl)cc2)SC1=S)NCCCN1CCOCC1`: the growth in experiment [1] was 97%; in [2], 95.2%; in experiment [3], 104%; in [4], 111%; in experiment [5] it was 101%; in [6], 85.7%. Moreover, the growth in experiment [7] is 96.9%; in experiment [8], 104%; in experiment [9], 111%; in [10], 116%.
Take `CC1(C)CC[C@]2(C(=O)Nc3ccccn3)CC[C@]3(C)C(=CC[C@@H]4[C@@]5(C)C/C(=C/c6cccnc6)C(=O)C(C)(C)[C@@H]5CC[C@]43C)[C@H]2C1`: the growth in experiment [1] was 35.9%; in experiment [2], 47.8%; in experiment [3], 79.1%; in [4], 54.7%; in [5], 10.6%; in experiment [6], 57.7%. Besides, the growth in experiment [7] was 30.5%; in experiment [8], 27.3%; in experiment [9], 43.2%; in [10], 4.76% (active).
Consider `C#CCOc1ccc2ncnc(Nc3cccc(CNC(=O)C=C)c3)c2c1`, for which the growth in [1] is 104% [8.25 µM]; in experiment [2], 77.3% [8.25 µM]; in experiment [3] it was 105% [8.25 µM]; in experiment [4], 108% [8.25 µM]; in [5], 101% [8.25 µM]; in experiment [6], 93.3% [8.25 µM]. Besides, the growth in experiment [7] was 91.9% [8.25 µM]; in [8] it was 102% [8.25 µM]; in experiment [9], 93.1% [8.25 µM]; in experiment [10] it was 111% [8.25 µM].
With `CCc1nc(N)nc(N)c1C#CC(C)c1ccc(-c2ccncc2)cc1Cl` (stereo not given), the growth in experiment [1] was 16.2%; in experiment [2], 57.4%; in experiment [3], 38.4%; in [4], 10.3%; in experiment [5], 5.02% (active); in experiment [6], 6.88% (active). For the same compound, the growth in experiment [7] was -9.46% (active); in experiment [8], 9.61% (active); in [9], 18.3%; in experiment [10] it was 12.3%.
Regarding `C=CC(=O)Nc1cccc(-c2nc(SC)nc(Nc3cccc(OC)c3)c2C#N)c1`, the growth in [1] is 81%; in [2] it was 70.9%; in [3] it was 94.5%; in experiment [4] it was 85.5%; in experiment [5] it was 86%; in [6], 29.5%. Besides, the growth was 58.7% in experiment [7], 57.3% in experiment [8], 62.7% in [9] and 93.3% in [10].

The values above are taken from PubChem BioAssay (NCI).
